The values below come from PubChem BioAssay (NCATS).

Assay [1] can be described thus: Confirmatory screen GU Rhodamine qHTS for Zika virus inhibitors qHTS (AID 1347157). Further: nearly all actives have a fitted effect of over 70% in size. Further: potency means the concentration at half of the fitted maximal effect. The method in brief:
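Unlinked NS2B/NS3, 25 nM; Rhod110 peptide, 1.5 microM; compounds, up to 114 microM. Reaction run 15 min at RT in 10 mM Tris-HCl pH 8.0, 0.01% Tween 20; kinetic fluorescence change fitted with a 4-parameter Hill model.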
(In general: In qHTS, concentration-response curves come from the screen itself.)

The subject of assay [2] is Zika virus NS2B-NS3 protease (unlinked complex). The assay is described as follows: Primary screen GU Rhodamine qHTS for Zika virus inhibitors: Unlinked NS2B-NS3 protease assay (AID 1347159). Further: nearly all actives have a fitted effect of over 60% in size. Further: potency means the concentration at half of the fitted maximal effect. The method in brief: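 A qHTS format was used, with compound concentrations ranging up to 114 microM. Each compound was preincubated with 25 nM NS2B-NS3 protease, and the substrate was then added at 1.5 microM. Curves were fitted with a 4-parameter Hill model.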

Assay [3] can be described thus: Confirmatory screen NINDS Rhodamine qHTS for Zika virus inhibitors (AID 1347161). Further: nearly all actives have a fitted effect of over 60% in size. Further: potency means the concentration at half of the fitted maximal effect. The method in brief:
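Enzyme (25 nM, linked NS2B-NS3) was preincubated 15 min with compound in 10 mM Tris-HCl pH 8.0, 0.01% Tween 20. Rhodamine110 substrate (1.5 microM) was then added and fluorescence read at start and after 15 min.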

For assay [4], the system named is Zika virus NS2B-NS3 protease (linked construct). The assay is described as follows: Primary screen NINDS Rhodamine qHTS for Zika virus inhibitors (AID 1347160). Further: nearly all actives have a fitted effect of over 55% in size. Further: potency means the concentration at half of the fitted maximal effect. The method in brief: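 Kinetic fluorescence (Ex 480 nm, Em 540 nm) over 15 min with 1.5 microM Rhodamine110 peptide and 25 nM linked protease.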
The test system of assay [5] is Zika virus NS2B-NS3 protease. The experiment in a line: Primary screen GU AMC qHTS for Zika virus inhibitors (AID 1347154). Further: nearly all actives have a fitted effect of over 70% in size. The method in brief:
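Unlinked Zika NS2B hydrophilic domain/NS3 protease domain noncovalent complex (25 nM final) in 10 mM Tris-HCl pH 8.0, 0.01% Tween 20, with AMC peptide substrate. Fluorescence (ex 340, em 450 nm) change over 15 min, room temperature; percent inhibition fitted to 4-parameter Hill equation.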

In assay [6] the target is Lysine-specific demethylase 5B (Homo sapiens) (UniProt Q9UGL1). The experiment in a line: Optimization screen for KDM5B Histone Demethylases FDH coupled qHTS against the LOPAC library (AID 1347166). In a few lines:
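KDM5BDeltaAP (200nM final) preincubated 10 min with compound, then 12.5uM H3K4Me3, 25uM a-ketoglutarate, ascorbate, Fe(II), NAD+ and FDH added; 50mM HEPES pH 7.5, 0.01% Tween-20. NADH fluorescence (340/450 nm) change over 30 min, room temperature.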

The subject of assay [7] is Zika virus NS2B-NS3 protease (linked). The experiment in a line: 384 well plate NINDS AMC confirmatory qHTS for Zika virus inhibitors (AID 1347163). Further: potency means the concentration at half of the fitted maximal effect; nearly all actives have a fitted effect of over 50% in size. The settings on record: Recombinant NS2B-NS3 protease, Ac-VKTGKR-AMC fluorescence. In a few lines: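 Linked protease 5/30/60 nM final; cpds up to 1 mM final, ~15 min preinc. Substrate Ac-VKTGKR-AMC 30 microM final. RT, dark, 25 min; FI ex 355/em 460; normalized to no-enzyme/no-inhibitor ctrls.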

Assay [8] concerns Zika virus NS2B-NS3 protease (linked construct). The assay is described as follows: 384 well plate NINDS Rhodamine confirmatory qHTS for Zika virus inhibitors (AID 1347164).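 Further: fluorescence from protease cleavage of Ac-LKRR-rhodamine 110 substrate; top concentration of the series differs between compounds; nearly all actives have a fitted effect of over 65% in size.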 In a few lines: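 Fluorescence read at ex 485 nm/em 538 nm, 25 min after adding 10 microM Ac-LKRR-Rd substrate at room temperature in the dark; signal normalized to no-enzyme and no-inhibitor controls. Enzyme final 5, 30 or 60 nM; compounds, ~15 min preincubation.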

The nature of assay [9]: Vero cells viability qHTS for Zika virus inhibitors (AID 1347167). The method in brief:
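Counter-screen for cytotoxicity of hits from NS2B-NS3 protease qHTS. Overnight-attached cells (2.5 x 10^5 cells/mL, DMEM/4% FBS) were dosed in titration, incubated 24 to 48 hours, then assayed by CellTiter Glo.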

Inconclusive results are not listed. Active and inactive are the calls of the source. The call rests on the fitted dose curve; in most records, active means well fitted curve in the direction sought with a large enough effect; inconclusive means small, poorly fitted or top-dose-only effect, or another doubt; inactive means no such curve, though single readings can be large; an effect the other way counts as inactive or inconclusive.

Lysine-specific demethylase 5B (Homo sapiens), sequence (Q9UGL1 whole entry, looked up): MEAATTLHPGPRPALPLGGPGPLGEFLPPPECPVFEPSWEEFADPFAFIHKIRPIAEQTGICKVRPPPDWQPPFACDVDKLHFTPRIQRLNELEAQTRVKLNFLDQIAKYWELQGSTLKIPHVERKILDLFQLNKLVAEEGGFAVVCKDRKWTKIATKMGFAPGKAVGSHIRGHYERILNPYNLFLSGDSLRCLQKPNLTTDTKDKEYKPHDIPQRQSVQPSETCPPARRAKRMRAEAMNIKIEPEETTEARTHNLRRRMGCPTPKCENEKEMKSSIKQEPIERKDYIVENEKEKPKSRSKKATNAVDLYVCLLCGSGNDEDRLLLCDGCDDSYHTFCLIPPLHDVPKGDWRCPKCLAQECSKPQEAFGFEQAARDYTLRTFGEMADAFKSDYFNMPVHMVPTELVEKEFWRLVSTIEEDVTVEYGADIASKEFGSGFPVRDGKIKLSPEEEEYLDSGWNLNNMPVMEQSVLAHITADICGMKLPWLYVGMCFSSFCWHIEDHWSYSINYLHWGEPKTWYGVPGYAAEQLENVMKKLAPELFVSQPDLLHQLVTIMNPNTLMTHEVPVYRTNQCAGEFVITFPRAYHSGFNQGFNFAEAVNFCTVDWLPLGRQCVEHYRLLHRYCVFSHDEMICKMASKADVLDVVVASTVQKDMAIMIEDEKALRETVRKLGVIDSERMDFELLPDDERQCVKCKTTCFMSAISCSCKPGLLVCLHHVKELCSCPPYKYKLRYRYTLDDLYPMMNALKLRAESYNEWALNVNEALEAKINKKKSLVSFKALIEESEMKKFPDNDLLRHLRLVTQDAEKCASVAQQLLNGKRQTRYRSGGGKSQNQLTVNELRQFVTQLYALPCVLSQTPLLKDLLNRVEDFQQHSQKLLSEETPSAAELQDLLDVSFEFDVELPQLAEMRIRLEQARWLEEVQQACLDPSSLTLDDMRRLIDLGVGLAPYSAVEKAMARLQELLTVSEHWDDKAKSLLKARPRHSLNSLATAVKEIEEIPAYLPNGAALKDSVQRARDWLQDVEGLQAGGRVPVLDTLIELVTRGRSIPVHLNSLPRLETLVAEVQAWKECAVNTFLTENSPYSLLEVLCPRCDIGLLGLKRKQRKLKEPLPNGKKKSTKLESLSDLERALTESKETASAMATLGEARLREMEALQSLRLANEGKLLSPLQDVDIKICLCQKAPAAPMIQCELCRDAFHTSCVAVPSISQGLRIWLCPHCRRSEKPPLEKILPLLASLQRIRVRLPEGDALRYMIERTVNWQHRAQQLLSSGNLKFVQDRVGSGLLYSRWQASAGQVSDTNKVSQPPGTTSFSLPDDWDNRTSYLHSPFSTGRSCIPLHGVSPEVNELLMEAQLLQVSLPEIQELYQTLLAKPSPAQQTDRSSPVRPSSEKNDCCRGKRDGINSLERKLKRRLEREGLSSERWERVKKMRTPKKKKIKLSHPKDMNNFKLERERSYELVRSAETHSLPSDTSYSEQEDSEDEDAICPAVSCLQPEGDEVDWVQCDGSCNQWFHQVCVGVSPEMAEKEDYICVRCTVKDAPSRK

With `COC(=O)C1(C)CCC(O)C2(C)c3cc(O)c(C(C)C)cc3C(O)C(OC(C)=O)C12` (centres undefined), the Potency is 24.2 µM (active) in [1] and 27.1 µM (active) in [3]. Further, the Potency entry in assay [2] was “inactive”.
`Clc1ccc(OCC2=NCCN2)cc1Cl`: the Potency result in assay [2] and in [4] was “inactive” throughout.
For the compound `NC(C(=O)O)c1cc(=O)[nH]o1` (centres undefined), the Potency entry in assay [5] and in assay [6] was “inactive” in each case.
As to `OCCCCC#Cc1cncc(OC[C@@H]2CCN2)c1`, the Potency result in [2] and in [4] was “inactive” each time.
On to `Cc1cccc(NC(=O)N[C@@H]2N=C(c3ccccc3)c3ccccc3N(C)C2=O)c1`, for which the Potency entry in assay [2] and in assay [4] was “inactive” throughout.
On to `NCC(CP(=O)(O)O)c1ccc(Cl)cc1` (centres undefined), for which the Potency result in assay [5] and in assay [6] was “inactive” in each case.
On to `COC1CC(OC2CCC3(C=O)C(CCC4C3CCC3(C)C(C5=CC(=O)OC5)CCC43O)C2)OC(C)C1OC1OC(CO)C(O)C(O)C1O` (centres undefined), for which the Potency entry in [2] and in assay [4] was “inactive” each time.
For the compound `CCC1NC(=O)C2C(Cl)C(Cl)CN2C(=O)C(C(C)O)NC(=O)CC(c2ccccc2)NC(=O)C(CO)NC1=O` (centres undefined), the Potency entry in assay [2] and in [4] was “inactive” throughout.
As for `Oc1cc(Cl)c(Cl)cc1Cl`, the Potency result in [1] is “inactive”.
On to `CC(C)[C@@]1(NC(=O)[C@@H]2C[C@@H]3c4cccc5[nH]cc(c45)C[C@H]3N(C)C2)O[C@@]2(O)[C@@H]3CCCN3C(=O)[C@H](Cc3ccccc3)N2C1=O`, for which the Potency result in [5] and in [6] was “inactive” each time.
As to `C[C@H](NC(=O)Cc1cc(F)cc(F)c1)C(=O)N[C@@H]1N=C(c2ccccc2)c2ccccc2N(C)C1=O`, the Potency result in assay [2] and in assay [4] was “inactive” in each case.
As for `COc1c(C(C)C)cc2c(c1O)[C@@]1(C(=O)O)CCCC(C)(C)C1CC2` (some centres undefined), the Potency in assay [1] is 6.85 µM (active); in [2], 6.31 µM (active); in [3] it was 9.67 µM (active). Besides, the Potency entry in [4] was “inactive”.
With `CCCCCOc1cc2c(cc1-c1cc(/C=C/C(=O)O)ccc1O)C(C)(C)CCC2(C)C`, the Potency in assay [1] is 1.75 µM (active); in assay [2] it was 2.51 µM (active); in [4], 3.16 µM (active); in [3] it was 2.21 µM (active); in [7] it was 25.1 µM (active). For the same compound, the Potency result in assay [8] was “inactive”. The call in assay [9] was inactive.
On to `C[N+](C)(C)CC#CCOC(=O)Nc1cccc(Cl)c1`, for which the Potency entry in assay [5] and in [6] was “inactive” in each case.
On to `CCCN1CCO[C@H]2c3cc(O)ccc3OC[C@@H]21`, for which the Potency result in assay [2] and in assay [4] was “inactive” throughout.
Take `N#CC(OC1OC(COC2OC(CO)C(O)C(O)C2O)C(O)C(O)C1O)c1ccccc1` (centres undefined): the Potency result in assay [2] and in assay [4] was “inactive” throughout.
As to `CC(=O)OC1CC(O)C2(C)C(CC(OC(C)=O)C3(C)C2CCC2(C)C(c4ccoc4)C(=O)C4OC423)C1(C)C` (centres undefined), the Potency entry in assay [2] and in assay [4] was “inactive” in each case.
With `C[N+](C)(C)CC#CCN1CCCC1=O`, the Potency entry in assay [5] and in assay [6] was “inactive” each time.
Consider `COc1cc(CCNCc2ccccc2O)c(OC)cc1C#N`, for which the Potency entry in [2] and in [4] was “inactive” throughout.
Turning to `CC(N)Cc1c[nH]c2ccc(OCc3cccs3)cc12` (centres undefined), the Potency result in [5] and in assay [6] was “inactive” each time.
Take `CN1C(=O)N(c2ccc(C#N)c(C(F)(F)F)c2)C(=O)[C@]1(CO)c1ccccc1`: the Potency result in assay [2] and in assay [4] was “inactive” throughout.
As to `CO[C@@H]1[C@H](O)[C@@H](O[C@@H]2C[C@H]3CC[C@@H]4C(CC[C@]5(C)[C@@H](C6=CC(=O)OC6)CC[C@]45O)[C@@]3(C)[C@H](O)C2)O[C@H](C)[C@@H]1O[C@@H]1O[C@H](CO)[C@@H](O)[C@H](O)[C@H]1O` (some centres undefined), the Potency entry in assay [2] and in [4] was “inactive” throughout.
Regarding `COC(=O)C1(C)CCC(=O)C2(C)c3c(O)cc(C(C)C)cc3C(O)C(OC(C)=O)C12` (centres undefined), the Potency entry in assay [2] was “inactive”.
As for `COC1CC(OC2CCC3(C)C(=CCC4C3CCC3(C)C(C(C)OC5OC(COC6OC(CO)C(O)C(O)C6O)C(O)C(O)C5O)CCC43O)C2)OC(C)C1OC1OC(C)C(O)C(OC)C1O` (centres undefined), the Potency entry in assay [2] and in [4] was “inactive” each time.
With `CCN1CC2(COC)C3[C@@H](OC)C4C1C3(C1C[C@]3(O)[C@H](OC(=O)c5ccccc5)C1[C@]4(OC(C)=O)[C@@H](O)[C@@H]3OC)[C@H](OC)C[C@H]2O` (some centres undefined), the Potency result in [1], in assay [4] and in [3] was “inactive” in each case. Besides, the Potency in assay [2] is 89.1 µM (active).
As to `CN1CCCC1CCOC(c1cc2nccc(C(=O)O)c2[nH]1)c1ccccc1Cl` (centres undefined), the Potency entry in assay [2] and in assay [4] was “inactive” in each case.
Turning to `O=C1C[C@@H]2OCC=C3CN4CC[C@]56c7ccccc7N1[C@H]5[C@H]2[C@H]3C[C@H]46`, the Potency entry in assay [2] and in [4] was “inactive” in each case.
On to `C[N+](C)(C)CCOC(=O)CBr`, for which the Potency result in [5] and in assay [6] was “inactive” throughout.
In the case of `CN1C2CCC1CC(OC(c1ccccc1)c1ccccc1N)C2` (centres undefined), the Potency entry in assay [5] and in assay [6] was “inactive” in each case.
As to `CN1[C@@H]2CC[C@H]1CC(OC(=O)C1C=Nc3ccccc31)C2` (some centres undefined), the Potency entry in assay [2] and in assay [4] was “inactive” each time.
As for `C=C[C@H]1[C@H](O[C@@H]2O[C@H](CO)[C@@H](O)[C@H](O)[C@H]2O)OC=C2C(=O)OCC[C@H]21`, the Potency result in assay [2] and in [4] was “inactive” each time.
With `Cc1c(Cl)cccc1S(=O)(=O)Nc1nc(CC(=O)N2CCN(C)CC2)cs1`, the Potency entry in [2] and in assay [4] was “inactive” in each case.
Consider `COC1=CC(=O)O[C@@H](CCc2ccccc2)C1`, for which the Potency result in [2] and in [4] was “inactive” in each case.
Take `C[C@@]12C[C@@H](c3ccoc3)OC(=O)C1CC[C@]1(C)[C@H]2[C@H]2C=C[C@]1(O)C(=O)O2` (some centres undefined): the Potency result in assay [2] and in [4] was “inactive” each time.
As for `CC[C@H]1CN2CC[C@H]1C[C@@H]2[C@@H](O)c1ccnc2ccc(OC)cc12`, the Potency result in [2] and in [4] was “inactive” each time.
In the case of `CCc1c(C(=O)C(N)=O)c2c(OCC(=O)OC)cccc2n1Cc1ccccc1`, the Potency result in [2] and in assay [4] was “inactive” in each case.
On to `CN(C)CCc1c[nH]c2ccc(CN3CCN(C)S3(=O)=O)cc12`, for which the Potency result in assay [2] and in assay [4] was “inactive” throughout.
As to `COC1CC(=O)C23C(=O)NC(CC(C)C)C2C(C)=C(C)C(OO)C3/C=C(\C)CCC(O)C1O` (centres undefined), the Potency entry in assay [2] and in assay [4] was “inactive” each time.
